The list is not random: actives were taken first. Their share in the collection is about 18%.
DT40 TDP1 no CPT: qHTS for Inhibitors of human tyrosyl-DNA phosphodiesterase 1 (TDP1): qHTS in cells in absence of CPT. DT40 Tdp1-/- hTDP1 cells, no CPT, ATP luminescence, 48 h. Potency, µM (highest dose often 46.2 µM), without a hit: at the highest dose activity change, negative = growth inhibition, most hits filed as inhibitors. hit rate 15% among 420,000. AID 686978, 2013; note: potency is the fitted concentration of half-maximal effect; nearly all actives have a fitted effect of over 55% in size
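Camptothecin absent (DMSO only). Human TDP1-complemented DT40 knockout cells, 400 cells/well, 37 °C for minimum 48 hr; ATP measured via CellTiter-Glo, 30 min dark incubation, luminescence.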
Gal4-VP16 FLuc: VP16 counterscreen qHTS for inhibitors of ROR gamma transcriptional activity; Potency, µM (doses to about 53.6 µM), inactives show at the top dose activity, negative = inhibition, usual class: inhibitors; hit rate 3.5% among 310,000; Drosophila S2 Gal4-VP16 UAS-luciferase, luminescence, 20 h;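 note: Gal4-VP16 expression switched on by copper sulfate through the metallothionein promoter; potency is the fitted concentration of half-maximal effect; nearly all actives have a fitted effect of over 50% in size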
IL-1B inflam inh: qHTS for Inhibitors of Inflammasome Signaling: IL-1-beta AlphaLISA Primary Screen; THP-1 LPS/ATP IL-1B secretion, AlphaLISA, 16 h; hits give low values; activity change, % at 57.5 µM; hit rate 4.7% among 360,000; in the data active = activity change below about -50%; inconclusive = mostly about -30% to -49%
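THP-1 cells pretreated 1 hr with compounds (up to 57.5 uM final), then stimulated with LPS (250 ng/mL final) plus ATP (1.25 mM final); secreted IL-1B measured by AlphaLISA after 16 hr, decreased signal indicating inhibition.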
RORg inh: qHTS for inhibitors of ROR gamma transcriptional activity. hit rate 5.4% among 310,000. Drosophila S2 Gal4-RORgamma UAS-luciferase reporter, 20 h. Nuclear receptor ROR-gamma (Mus musculus), P51450. Potency, µM (titrated, usually from 53.6 µM), without a hit: at the highest dose activity change, negative = inhibition, most hits filed as inhibitors. AID 2551, 2010; note: potency is the fitted concentration of half-maximal effect; nearly all actives have a fitted effect of over 60% in size
Target sequence (P51450 whole entry, looked up, the tested form may be a part): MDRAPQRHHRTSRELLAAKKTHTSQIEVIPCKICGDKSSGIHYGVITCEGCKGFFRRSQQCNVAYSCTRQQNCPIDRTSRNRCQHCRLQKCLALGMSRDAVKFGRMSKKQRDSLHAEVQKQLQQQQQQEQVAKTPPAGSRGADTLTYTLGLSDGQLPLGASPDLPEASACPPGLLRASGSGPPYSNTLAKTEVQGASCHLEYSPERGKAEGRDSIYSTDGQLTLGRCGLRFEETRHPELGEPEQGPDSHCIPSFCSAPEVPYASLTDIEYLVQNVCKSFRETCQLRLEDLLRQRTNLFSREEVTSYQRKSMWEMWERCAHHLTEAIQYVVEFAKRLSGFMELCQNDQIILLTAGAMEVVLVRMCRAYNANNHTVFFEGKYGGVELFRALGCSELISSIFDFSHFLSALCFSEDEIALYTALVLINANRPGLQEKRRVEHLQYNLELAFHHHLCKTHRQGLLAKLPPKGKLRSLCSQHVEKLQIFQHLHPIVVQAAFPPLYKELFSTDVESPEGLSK
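Using a luciferase readout, inhibitors were identified by reduced reporter activity in Drosophila cells coexpressing a copper-inducible Gal4–ROR gamma fusion and UAS-driven Photinus luciferase, incubated 20 hr after 700 uM copper sulfate.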
LDHA inh: qHTS assay for inhibitors of human lactate dehydrogenase; activity change, % (values are at about 110 or 230 µM); purified LDHA, NADH/diaphorase-resazurin fluorescence; hits give low values; hit rate 0.15% among 480,000; AID 1347041, 2019; in the data active = activity change below about -30%; inconclusive = mostly about -25% to -30%;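 note: plate controls were DMSO wells for no effect and wells without enzyme for full effect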
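Human LDH5 at 2 nM final in Tris HCl pH 7.4 with 0.06 mM NADH and 0.2 mM pyruvate, reacted 5 minutes at room temperature. Remaining NADH coupled via diaphorase/resazurin; resorufin fluorescence read at 0 and 20 minutes, normalized to enzyme-free and DMSO wells.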
TDP1 cell CPT: qHTS for Inhibitors of human tyrosyl-DNA phosphodiesterase 1 (TDP1): qHTS in cells in presence of CPT. Potency, µM (series often up to 46.2 µM), for inactives: top-dose activity change, negative = growth inhibition, actives largely listed as inhibitors. chicken DT40 Tdp1-/-;hTDP1 cells + 20 nM CPT, ATP luminescence, 48 h. AID 686979, 2013. hit rate 12% among 420,000; note: potency is the fitted concentration of half-maximal effect; nearly all actives have a fitted effect of over 55% in size
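Cell growth measured by CellTiter-Glo luminescence after a minimum 48 h, 37 C compound exposure with 20 nM CPT in Tdp1-knockout DT40 cells stably expressing hTDP1, seeded 400/well; qHTS titration format.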
* = called active by the depositor. Unless noted, calls come from the whole dose curve; as a rule, active = well fitted curve in the direction sought with a large enough effect; inconclusive = small, poorly fitted or top-dose-only effect, or another doubt; inactive = no such curve, though single readings can be large; an effect the other way counts as inactive or inconclusive. Unless noted, % is set by controls: 0 for no effect and ±100 for the full control effect.

For COc1ccc(Cl)c(-c2cc(C(=O)Nc3ccccc3)[nH]n2)c1 the results were DT40 TDP1 no CPT 16µM*, IL-1B inflam inh -51*, LDHA inh -8 and TDP1 cell CPT 23µM*.
COc1ccc(-c2ccc(=O)n(CCNC(=O)Cc3ccc(Br)cc3)n2)cc1 was read as LDHA inh 0.
`Cc1cc(Br)cn2c(Cc3ccccc3C(F)(F)F)c(-c3ccccc3)nc12` gave DT40 TDP1 no CPT inconclusive, IL-1B inflam inh 43, LDHA inh 1 and TDP1 cell CPT inconclusive.
`Cc1c(C(=O)CSc2nnc(C3CC3)n2C2CC2)oc2ccccc12` gave LDHA inh -3.
COc1ccccc1CCNC(=O)c1sc(NC(C)C)nc1C was read as LDHA inh -3.
Screening Cc1cccc(NC(=S)Nc2ccccn2)c1C returned DT40 TDP1 no CPT inconclusive, Gal4-VP16 FLuc 1.8µM*, IL-1B inflam inh 27, RORg inh 1.1µM*, LDHA inh -3 and TDP1 cell CPT -21%.
Cc1sc2ncn(CC(=O)N3CCN(c4ccccc4)CC3)c(=O)c2c1S(=O)(=O)N1CCOCC1 was read as DT40 TDP1 no CPT inconclusive, Gal4-VP16 FLuc 2%, IL-1B inflam inh 3, RORg inh 10%, LDHA inh -8 and TDP1 cell CPT 18%.
COc1ccc(NC(=O)CN(C)C(=O)c2cn(-c3ccccc3)nc2-c2ccc(Cl)cc2)cc1 was read as DT40 TDP1 no CPT 15µM*, IL-1B inflam inh -60*, LDHA inh -1 and TDP1 cell CPT inconclusive.
Screening Clc1cc(Cl)c(OCC#CI)cc1Cl returned DT40 TDP1 no CPT 1.9µM*, Gal4-VP16 FLuc 5.6µM*, RORg inh 7.1µM* and TDP1 cell CPT 1.7µM*.
`COc1cc(/C=C(/C#N)c2ccccn2)ccc1OC(F)F` gave LDHA inh 6.
`COc1ccc(F)cc1-c1cc(C(=O)Nc2ccc(C)c(NS(C)(=O)=O)c2)[nH]n1` gave DT40 TDP1 no CPT 16µM*, IL-1B inflam inh -54*, LDHA inh -4 and TDP1 cell CPT 18µM*.
Cc1ncc(CN2CCC(C(=O)Nc3ccc(Oc4cccnc4)cc3)CC2)cn1 was read as DT40 TDP1 no CPT -24%, Gal4-VP16 FLuc -3%, IL-1B inflam inh -5, RORg inh 24%, LDHA inh -3 and TDP1 cell CPT inconclusive.
`O=C1c2ccccc2C(=O)c2c([N+](=O)[O-])ccc(O)c21` gave DT40 TDP1 no CPT 21µM*, Gal4-VP16 FLuc 6%, IL-1B inflam inh -28, RORg inh -28%, LDHA inh 6 and TDP1 cell CPT -16%.
Screening CCN(CC)CCCNC(=O)c1oc2ccc(S(=O)(=O)N3CC(C)CC(C)C3)cc2c1C (stereo not given) returned DT40 TDP1 no CPT 18µM*, Gal4-VP16 FLuc -4%, IL-1B inflam inh -52*, RORg inh -37%, LDHA inh -4 and TDP1 cell CPT inconclusive.
O=C1NC2(CCCC2)C(=O)N1Cc1coc(-c2cccc(Cl)c2)n1 was read as LDHA inh 2.
Cc1noc(C)c1S(=O)(=O)N1CCC(C(=O)NCCN2CCC(C)CC2)CC1 was read as DT40 TDP1 no CPT 6%, Gal4-VP16 FLuc -14%, IL-1B inflam inh -8, RORg inh -31%, LDHA inh 5 and TDP1 cell CPT -11%.
`CCOc1ccc(/C=N/O)cc1` gave DT40 TDP1 no CPT 1%, Gal4-VP16 FLuc 8%, IL-1B inflam inh 9, RORg inh 38%, LDHA inh -15 and TDP1 cell CPT 4%.
CN(C)CCN(Cc1ccc(F)cc1)C(=O)c1ccc(S(C)(=O)=O)cc1 was read as LDHA inh 0.
For CCN(CC)S(=O)(=O)c1cccc(C(=O)N/N=C/c2ccc([N+](=O)[O-])o2)c1 the results were DT40 TDP1 no CPT inconclusive, Gal4-VP16 FLuc inconclusive, IL-1B inflam inh -89*, RORg inh 10µM*, LDHA inh -3 and TDP1 cell CPT 21µM*.
Screening Cc1cccc2[nH]c3c(N4CC=C(c5ccc(F)cc5)CC4)ncnc3c12 returned DT40 TDP1 no CPT 15µM*, Gal4-VP16 FLuc inconclusive, IL-1B inflam inh -92*, RORg inh -11%, LDHA inh -1 and TDP1 cell CPT 13µM*.
`S=C1NC(C23CC4CC(CC(C4)C2)C3)=CC(c2ccccc2Cl)N1` (stereo not given) gave LDHA inh -10.
Cc1cccc(N/C=C/C(=O)c2ccc(Cl)cc2)c1 was read as DT40 TDP1 no CPT 13%, Gal4-VP16 FLuc inconclusive, IL-1B inflam inh 22, RORg inh 3.2µM*, LDHA inh -1 and TDP1 cell CPT -5%.
Cn1c(=O)c2c(nc(SCC(=O)Nc3ccc(F)cc3)n2Cc2ccccc2F)n(C)c1=O was read as DT40 TDP1 no CPT inconclusive, LDHA inh -4 and TDP1 cell CPT -23%.
Screening COC(=O)[C@]12CCCCC=C1N(CCC1=CCCCC1)C(=O)[C@H](CC(=O)N1CCN(C(=O)c3ccco3)CC1)C2 returned DT40 TDP1 no CPT 26µM*, IL-1B inflam inh -15, LDHA inh 0 and TDP1 cell CPT inconclusive.
`Cc1cc2c(cc1S(=O)(=O)N(CCN(C)C)Cc1ccccc1)OCC(=O)N2` gave DT40 TDP1 no CPT inconclusive, LDHA inh -1 and TDP1 cell CPT 13µM*.
Screening CC(C)n1nnnc1Sc1nc(-c2cccnc2)nc2ccccc12 returned LDHA inh -11.
Cn1c(CC(=O)Nc2ccc(Cl)cc2)nnc1SCC(=O)NC12CC3CC(CC(C3)C1)C2 was read as LDHA inh 6.
For COc1ccccc1CN(C)CC(=O)c1c(C)[nH]c2ccccc12 the results were DT40 TDP1 no CPT 18µM*, LDHA inh 0 and TDP1 cell CPT 18µM*.

Bioassay records from PubChem.
